The text below walks through data of PubChem BioAssay.

The test system of assay [1] is Plasmodium falciparum Sir2 (PF13_0152, Sir2A). The assay is described as follows: Plasmodium falciparum Sir2A binding compounds – biochemical, small-molecule microarray, 635 nm fluorescence, primary screen (AID 1098).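 Also: score merges spot fluorescence intensity with its signal-to-noise ratio.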 The settings on record: fluorescence 635 nm, higher = more signal.
Assay [2] can be described thus: probe aDKK1 binding to arrayed compounds – biochemical, biotinylated probe, 635/667 nm fluorescence, primary screen (AID 1099).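 Also: score merges 667nm spot fluorescence with signal to noise across triplicate slides.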 The note with it: small-molecule microarray, higher = more signal.
Assay [3] can be described thus: probe aCHRDL2 binding to arrayed compounds – biochemical, biotinylated probe, 635/667 nm fluorescence, primary screen (AID 1100). The note with it: small-molecule microarray, higher = more signal.
Assay [4] can be described thus: change in splice reporter luminescence, either direction, cell-based, HEK293, spliceosome inhibition project, primary screen (AID 1101).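 Also: HEK293 cells carrying a splicing-competent luciferase reporter gene; test concentration not given here.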 The settings on record: HEK293 splicing luciferase reporter, 24 h, higher = more signal, called active from +8 up or from −8 down. Background: Reporter assays use an easily measured gene product as a stand-in for the process of interest.

The target of assay [5] is Fibroblast growth factor 10 (Homo sapiens) (UniProt O15520). Nature of the assay: compounds binding fibroblast growth factor 10 – biochemical, small-molecule microarray, 635 nm fluorescence, primary screen (AID 1102). The settings on record: FGF10 binding, fluorescence 635 nm, higher = more signal.
For assay [6], the system named is glycogen synthase kinase-3 (GSK3A per assay name; protocol says GSK3B). The assay is described as follows: compounds binding glycogen synthase kinase-3 – biochemical, small-molecule microarray, 635 nm fluorescence, GSK3A, primary screen (AID 1103). Also: the record names both GSK3A and GSK3B. The settings on record: fluorescence 635 nm, higher = more signal.
Assay [7] deals with Epidermal growth factor receptor (Homo sapiens) (UniProt P00533). The assay is described as follows: compounds binding epidermal growth factor receptor – biochemical, small-molecule microarray, 635 nm fluorescence, primary screen (AID 1104).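 Also: score merges 667 nm emission intensity with spot signal to noise over triplicate slides.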 The note with it: EGFR binding, higher = more signal.
The target in assay [8] is Follistatin-related protein 3 (Homo sapiens) (UniProt O95633). Nature of the assay: compounds binding follistatin-related protein 3 – biochemical, small-molecule microarray, 635 nm fluorescence, primary screen (AID 1105).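 Also: score merges emission near 667 nm and signal to noise per printed spot across three slides.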 The settings on record: FSTL3 binding, higher = more signal.
For assay [9], the target named is Dickkopf-related protein 1 (Homo sapiens) (UniProt O94907). The assay is described as follows: small molecules binding DKK1 protein – biochemical, small-molecule microarray, 635 nm fluorescence scan, primary screen (AID 1106).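 Also: score merges emission near 667 nm with signal to noise over three replicate slides.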 The settings on record: higher = more signal.
The test system of assay [10] is Inhibin beta A chain (activin A). The assay is described as follows: small molecules binding activin A – biochemical, small-molecule microarray, 635 nm fluorescence scan, primary screen (AID 1107).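 Also: mouse activin A protein probed at 4.33 µg/mL on printed slides; score merges bound-protein fluorescence near 667 nm with spot signal-to-noise.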 The settings on record: INHBA, higher = more signal.
In assay [11] the test system is Human papillomavirus type 1a protein E7 (residues 44-93). The assay is described as follows: small molecules binding HPV E7 44-93 – biochemical, small-molecule microarray, residues 44-93, 635 nm fluorescence, primary screen (AID 1108).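 Also: E7 fragment applied at 1 µg/mL in TBST for 1 h at 4 C; score combines spot fluorescence with its signal to noise ratio.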 The settings on record: fluorescence 635 nm, higher = more signal.
Assay [12] is described as follows: hepatitis C replication reporter changes, two-sided – Huh7 cells, luciferase reporter, HCV replication inhibitor project, primary screen (AID 1109).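 Also: huh7 hepatoma cells harbouring a luciferase neomycin HCV replicon reporter; luciferase luminescence as measure of HCV replicon replication; test concentration not given here.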 The settings on record: Huh7 HCV replicon luciferase reporter, 48 h; higher = more signal.
Assay [13] has as its target Left-right determination factor 2 (Homo sapiens) (UniProt O00292). The assay is described as follows: small molecules binding LEFTY2 protein – biochemical, small-molecule microarray, 635 nm fluorescence scan, primary screen (AID 1110). The settings on record: higher = more signal.
The target of assay [14] is Calmodulin-1 (Homo sapiens) (UniProt P0DP23). Nature of the assay: small molecules binding calmodulin-1 with EGTA – biochemical, small-molecule microarray, Cy5-labelled CALM1, profiling panel (AID 1111).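 Also: labelled calmodulin applied in Tris saline Tween buffer holding calcium plus EGTA and DTT.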 The settings on record: Cy5-CALM1 binding fluorescence, higher = more signal.
The target is the same in assay [15]. The assay is described as follows: small molecules binding Ca-loaded calmodulin-1 – biochemical, small-molecule microarray, Cy5-labelled CALM1, plus calcium, artefact control for SMM control-protein annotation, profiling panel (AID 1112).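 Also: score merges spot fluorescence with signal to noise from triplicate slides.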 The settings on record: Cy5-CALM1 binding fluorescence, higher = more signal.
The nature of assay [16]: probe aWnt5a binding to arrayed compounds – biochemical, biotinylated probe, 635/667 nm fluorescence, primary screen (AID 1113).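 Also: score merges 667 nm fluorescence intensity with signal-to-noise per printed feature.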 The note with it: small-molecule microarray, higher = more signal.
The nature of assay [17]: probe aShh binding to arrayed compounds – biochemical, biotinylated probe, 635/667 nm fluorescence, primary screen (AID 1114).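 Also: probe is biotin-labelled aShh protein from a stem cell growth factor screen; measures binding of labelled protein to compounds printed on the slide; score merges feature fluorescence at 667 nm with signal-to-noise.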 The settings on record: small-molecule microarray, higher = more signal.
Assay [18] can be described thus: probe aNog binding to arrayed compounds – biochemical, biotinylated probe, 635/667 nm fluorescence, primary screen (AID 1115).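 Also: probe is biotinylated aNog protein used at 0.15 µg/mL for 1 h at 4 C; z-score combines 667 nm fluorescence of each spot with its signal to noise.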 The note with it: small-molecule microarray, higher = more signal.
In assay [19] the target is Torsin-1A-interacting protein 1 (Homo sapiens) (UniProt Q5JTV8). The assay is described as follows: compound microarray binding of lysate hLAP1 – cell lysate, small-molecule microarray, COS7 lysate, 635/667 nm fluorescence, primary screen (AID 1116). The settings on record: 635 nm fluorescence, higher = more signal.
The target in assay [20] is Alpha-bungarotoxin (Bungarus multicinctus) (UniProt P60615). Nature of the assay: compounds binding labelled alpha-BTX control protein – biochemical, small-molecule microarray, Alexa647 label, 635/667 nm fluorescence, artefact control for SMM control protein annotation, profiling panel (AID 1117). The note with it: alpha-BTX-A647 binding fluorescence, higher = more signal.

Activity calls are given as the source filed them.

Follistatin-related protein 3 (Homo sapiens), sequence (O95633 whole entry, looked up): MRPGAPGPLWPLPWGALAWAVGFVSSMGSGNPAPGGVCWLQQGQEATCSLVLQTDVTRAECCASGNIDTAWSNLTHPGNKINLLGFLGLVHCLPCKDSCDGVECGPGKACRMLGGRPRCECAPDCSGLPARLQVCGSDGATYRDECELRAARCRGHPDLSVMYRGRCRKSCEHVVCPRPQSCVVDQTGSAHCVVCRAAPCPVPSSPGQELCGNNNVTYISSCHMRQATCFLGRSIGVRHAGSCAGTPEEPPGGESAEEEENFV
Left-right determination factor 2 (Homo sapiens), sequence (O00292 whole entry, looked up): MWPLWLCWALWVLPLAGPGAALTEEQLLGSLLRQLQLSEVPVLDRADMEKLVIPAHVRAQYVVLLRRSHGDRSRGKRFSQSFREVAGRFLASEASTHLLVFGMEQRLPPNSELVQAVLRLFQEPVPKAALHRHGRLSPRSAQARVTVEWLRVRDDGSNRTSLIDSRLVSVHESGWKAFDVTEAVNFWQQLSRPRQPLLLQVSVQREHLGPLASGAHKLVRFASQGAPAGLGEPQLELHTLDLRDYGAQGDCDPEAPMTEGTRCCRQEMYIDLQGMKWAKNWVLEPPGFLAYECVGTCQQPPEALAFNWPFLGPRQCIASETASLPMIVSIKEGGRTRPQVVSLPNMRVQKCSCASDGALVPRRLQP
Alpha-bungarotoxin (Bungarus multicinctus), sequence (P60615 whole entry, looked up): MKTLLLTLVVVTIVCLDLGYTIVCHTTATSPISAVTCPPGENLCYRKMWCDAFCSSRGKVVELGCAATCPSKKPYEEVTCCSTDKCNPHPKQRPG
Torsin-1A-interacting protein 1 (Homo sapiens), sequence (Q5JTV8 whole entry, looked up): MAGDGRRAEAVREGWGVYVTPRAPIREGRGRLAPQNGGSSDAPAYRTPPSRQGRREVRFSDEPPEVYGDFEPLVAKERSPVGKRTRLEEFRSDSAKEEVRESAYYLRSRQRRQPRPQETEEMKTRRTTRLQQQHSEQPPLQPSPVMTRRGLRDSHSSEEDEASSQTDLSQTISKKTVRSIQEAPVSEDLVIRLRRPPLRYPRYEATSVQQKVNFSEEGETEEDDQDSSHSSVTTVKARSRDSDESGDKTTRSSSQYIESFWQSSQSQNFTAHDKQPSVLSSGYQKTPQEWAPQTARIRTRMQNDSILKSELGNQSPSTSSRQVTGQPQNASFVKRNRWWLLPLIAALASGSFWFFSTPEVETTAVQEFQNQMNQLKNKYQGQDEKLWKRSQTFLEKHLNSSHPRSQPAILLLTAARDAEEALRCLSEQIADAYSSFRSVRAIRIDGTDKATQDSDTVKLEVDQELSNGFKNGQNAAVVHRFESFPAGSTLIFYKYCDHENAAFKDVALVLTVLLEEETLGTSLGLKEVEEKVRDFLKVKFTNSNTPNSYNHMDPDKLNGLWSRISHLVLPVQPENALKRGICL
Dickkopf-related protein 1 (Homo sapiens), sequence (O94907 whole entry, looked up): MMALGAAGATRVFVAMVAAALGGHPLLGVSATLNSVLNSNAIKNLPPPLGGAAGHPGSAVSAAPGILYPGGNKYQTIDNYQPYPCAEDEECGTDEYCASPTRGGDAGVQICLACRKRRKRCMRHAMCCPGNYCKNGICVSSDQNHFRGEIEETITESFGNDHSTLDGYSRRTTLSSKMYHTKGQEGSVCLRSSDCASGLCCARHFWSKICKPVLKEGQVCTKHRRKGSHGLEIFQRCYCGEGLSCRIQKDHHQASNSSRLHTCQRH
Epidermal growth factor receptor (Homo sapiens), sequence (P00533 whole entry, looked up): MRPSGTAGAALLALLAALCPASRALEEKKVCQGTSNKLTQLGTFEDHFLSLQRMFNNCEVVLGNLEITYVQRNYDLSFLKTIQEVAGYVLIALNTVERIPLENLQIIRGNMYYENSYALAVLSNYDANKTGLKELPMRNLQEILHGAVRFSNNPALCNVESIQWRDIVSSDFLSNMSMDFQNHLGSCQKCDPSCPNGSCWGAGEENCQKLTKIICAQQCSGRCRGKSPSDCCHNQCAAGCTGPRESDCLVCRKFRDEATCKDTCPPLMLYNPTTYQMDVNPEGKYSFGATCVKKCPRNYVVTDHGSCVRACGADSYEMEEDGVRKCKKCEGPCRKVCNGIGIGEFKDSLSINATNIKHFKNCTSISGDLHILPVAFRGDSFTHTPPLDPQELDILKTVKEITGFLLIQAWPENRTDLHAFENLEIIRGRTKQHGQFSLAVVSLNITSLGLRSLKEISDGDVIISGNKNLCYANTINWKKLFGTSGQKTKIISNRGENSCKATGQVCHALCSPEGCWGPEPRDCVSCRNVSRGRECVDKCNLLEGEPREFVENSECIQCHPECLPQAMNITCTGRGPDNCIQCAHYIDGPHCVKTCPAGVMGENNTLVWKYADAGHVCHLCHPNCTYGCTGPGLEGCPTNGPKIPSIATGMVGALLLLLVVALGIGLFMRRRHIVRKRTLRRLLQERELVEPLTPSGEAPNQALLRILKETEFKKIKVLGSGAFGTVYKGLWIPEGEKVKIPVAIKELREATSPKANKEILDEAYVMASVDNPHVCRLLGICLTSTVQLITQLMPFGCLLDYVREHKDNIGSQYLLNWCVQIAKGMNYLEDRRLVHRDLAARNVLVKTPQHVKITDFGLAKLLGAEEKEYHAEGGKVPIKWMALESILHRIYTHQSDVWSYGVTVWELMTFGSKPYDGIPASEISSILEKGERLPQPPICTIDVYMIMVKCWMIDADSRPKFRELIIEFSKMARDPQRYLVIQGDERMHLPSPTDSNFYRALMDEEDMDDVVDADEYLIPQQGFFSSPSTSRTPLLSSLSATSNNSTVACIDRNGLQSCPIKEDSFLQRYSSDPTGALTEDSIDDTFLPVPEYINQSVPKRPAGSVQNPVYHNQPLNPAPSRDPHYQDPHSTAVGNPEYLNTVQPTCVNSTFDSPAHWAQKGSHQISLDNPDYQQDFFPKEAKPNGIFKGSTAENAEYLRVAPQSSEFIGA
Fibroblast growth factor 10 (Homo sapiens), sequence (O15520 whole entry, looked up): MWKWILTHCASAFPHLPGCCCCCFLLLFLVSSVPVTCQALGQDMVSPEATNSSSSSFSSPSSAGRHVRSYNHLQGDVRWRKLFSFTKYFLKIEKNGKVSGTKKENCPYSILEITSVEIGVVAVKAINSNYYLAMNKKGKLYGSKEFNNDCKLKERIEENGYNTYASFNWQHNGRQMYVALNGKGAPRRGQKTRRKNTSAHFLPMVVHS

On to `O=C1[C@H]2[C@H]3[C@H](O)[C@H](O)CC(=NOCc4ccccc4)[C@H]3CC[C@H]2C(=O)N1c1ccc(F)cc1F`, for which the composite z-score in assay [1] was -0.183; in assay [2], -0.268; in assay [3] it was -0.675; in [5] it was 0.266; in [6] it was 0.167; in assay [7] it was 0.534. In addition, the composite z-score in assay [8] is -0.0913; in assay [9], 0.0949; in assay [10] it was -0.364; in assay [11], -0.642; in assay [13], 0.349; in [14], -0.251. In addition, the composite z-score was -0.349 in [15]; -0.123 in [16]; -0.339 in assay [17]; -0.47 in assay [18]; -0.273 in assay [19]; -0.0546 in assay [20]. Also, the z-score was -0.772 (inactive) in [4] and 0.473 in assay [12].

For `CC(C)CON=C1C[C@@H](O)[C@@H](O)[C@@H]2[C@@H]3C(=O)N(Cc4ccccc4)C(=O)[C@@H]3CC[C@@H]12`, the composite z-score was -0.511 in assay [1]; -0.278 in assay [2]; -0.737 in assay [3]; 0.5 in assay [5]; 0.649 in assay [6]; 0.571 in [7]. The composite z-score in assay [8] was 0.617; in [9], 0.836; in [10] it was -0.269; in assay [11], 0.673; in assay [13] it was 0.409; in [14], -0.312. In addition, the composite z-score in assay [15] was -0.475; in [16], -0.0792; in assay [17] it was -0.365; in [18] it was -0.321; in assay [19], 0.0394; in assay [20] it was -0.102. Also, the z-score in assay [4] was -0.28 (inactive); in assay [12], -0.19.

On to `CC(C)c1ccc(NN2C(C(O)c3ccc4c(c3)OCO4)C=CC3C(=O)N(c4ccccc4)C(=O)C32)cc1` (stereo not given), for which the composite z-score in assay [1] stood at 1.19; in assay [2], 0.521; in [3], 0.944; in assay [5], 0.584; in assay [6], 1.18; in assay [7] it was 0.407. The composite z-score in assay [8] was found to be 0.886; in [9], 0.263; in assay [10], 0.581; in assay [11], 0.688; in assay [13], 0.168; in assay [14], 2.56. In addition, the composite z-score in [15] amounted to 1.28; in assay [16], 0.0775; in [17] it was 0.108; in assay [18], 2.13; in assay [19] it was 2.2; in [20], 1.92. Further, the results for the z-score in [4] and in assay [12] were 1.18 (inactive) and 1.11, respectively.

As to `C[C@H](c1ccccc1)N1C(=O)[C@H]2[C@H]3[C@H](O)[C@H](O)CC(=O)[C@@H]3CC[C@H]2C1=O`, the composite z-score was -0.0226 in assay [1]; -0.0352 in assay [2]; -0.394 in assay [3]; 0.615 in assay [5]; -0.0137 in assay [6]; 0.268 in assay [7]. Further, the composite z-score in assay [8] was 0.344; in assay [9], 0.822; in assay [10], -1.79; in assay [11], -0.81; in [13] it was 0.417; in [14], -0.229. For the same molecule, the composite z-score in assay [15] is -0.465; in assay [16], -0.0495; in [17], -0.237; in assay [18] it was 0.0638; in assay [19], -0.0506; in [20] it was 0.3. Further, the z-score in [4] was 0.737 (inactive); in assay [12], -1.22.

Turning to `CCCNC(=O)[C@@H]1c2ccccc2C(=O)N(c2ccc(C)cn2)[C@H]1c1ccc(CO)cc1`, the composite z-score was 1.78 in assay [1]; 0.662 in assay [2]; 0.733 in assay [3]; -0.584 in [5]; -0.503 in [6]; -0.327 in [7]. Besides, the composite z-score is -1.06 in assay [8]; -0.537 in [9]; 1.14 in assay [10]; -1.05 in [11]; -0.181 in assay [13]; -0.769 in assay [14]. Also, the composite z-score is -0.462 in [15]; -0.238 in assay [16]; -0.0155 in [17]; -0.434 in assay [18]; 0.185 in assay [19]; 0.4 in assay [20]. For the same molecule, the z-score in [4] was 1.12 (inactive); in assay [12] it was 0.0924.

On to `C=C(CCCC)C(=O)CC[C@@H](OC(C)=O)c1cccc(OCCO)c1`, for which the composite z-score in assay [1] was 1.12; in [2], -0.278; in assay [3], -0.654; in [5] it was 0.195; in assay [6] it was -0.249; in assay [7] it was -0.161. The composite z-score was 0.158 in assay [8]; 0.329 in assay [9]; 0.474 in [10]; -0.701 in [11]; 0.333 in assay [13]; -0.602 in assay [14]. The composite z-score in [15] was -1.28; in [16], -0.12; in [17], -0.0227; in assay [18], -0.0381; in [19], 2.13; in assay [20], -0.0603. The z-score in assay [4] is 0.726 (inactive); in assay [12], -4.56.
